In PubChem BioAssay (Tox21):
Values joined by “and” are separate entries in the source; they are usually repeats but may differ in a detail not shown here. Equal values may be shown once. Records with an inconclusive call do not appear. Entries that show only a call come without a potency. Some structures have more than one record in an assay (separate samples or runs), and their calls can disagree. Active and inactive are the calls of the source. Unless noted, calls come from the whole dose curve; as a rule, active = well fitted curve in the direction sought with a large enough effect in the repeat runs; inconclusive = weak or mixed curves; inactive = no such curve, though single readings can be large; an effect the other way counts as inactive or inconclusive.

Assays:
[1] = qHTS assay to identify small molecule antagonists of the sonic hedgehog signaling (Shh) pathway (AID 1259369; calls by dose curve; note: nearly all actives have a fitted effect of over 45% in size; note: potency is the fitted concentration of half-maximal effect)
In short: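 3T3Gli1-Luc, conditioned-medium-stimulated, 24hr cpd, 37C/5% CO2; Gli1-driven firefly Luc luminescence after 30min RT with luciferase reagent. Cells plated 4hr before cpd.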

[2] = qHTS assay to identify small molecule agonists of the estrogen receptor beta (ER-beta) signaling pathway - cell viability counter screen (AID 1259380); note: nearly all actives have a fitted effect of over 30% in size; note: potency is the fitted concentration of half-maximal effect
In short: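 HEK293T ER-beta-UAS-bla; 2% CS-FBS; 6 hr pre-plate, 16 hr cpd at 37C/5% CO2; LiveBLAzer read first, then CellTiter-Glo 30 min RT, luminescence.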

[3] = qHTS assay to identify small molecule antagonists of the estrogen receptor beta (ER-beta) signaling pathway - cell viability counter screen (AID 1259382); note: nearly all actives have a fitted effect of over 55% in size; note: potency is the fitted concentration of half-maximal effect
In short: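 Cells: ER-beta-UAS-bla HEK293T, 2,000/well, 2% CS-FBS, 6 hr settle. Cpd + E2 (1nM final), 16 hr, 37C/5% CO2. Bla FRET substrate 2 hr RT, then CellTiter-Glo 30 min RT, luminescence.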

[4] = target: Estrogen receptor (Homo sapiens) (UniProt P03372); experiment: qHTS assay to identify small molecule agonists of the estrogen receptor alpha (ER-alpha) signaling pathway in the presence of an antagonist (AID 1259383; calls by dose curve; note: top concentration of the series differs between compounds; nearly all actives have a fitted effect of over 15% in size)
In short: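 VM7Luc4E2, endog. ER-alpha + 4×ERE-luc; charcoal-stripped FBS, phenol red-free, 5 d; 24hr plating; +10.0nM ICI-182,780 (final); cpds 15 conc, 22hr, 37C/5% CO2; ONE-Glo luminescence.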

[5] = qHTS assay to identify small molecule agonists or antagonists of the thyroid stimulating hormone receptor (TSHR) signaling pathway - wild type cell line counter screen (AID 1259384; calls by dose curve)
In short: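 Wild-type HEK293 cells were plated 18 h at 37 C/5% CO2, pin-dosed with compound plus Ro20-1724 medium, held 30 min at room temperature, then given cAMP-d2 and anti-cAMP-cryptate; fluorescence was read after 1 h. Fifteen concentrations, triplicate.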

[6] = qHTS assay to identify small molecule agonists of the estrogen receptor alpha (ER-alpha) signaling pathway in the presence of an antagonist - cell viability counter screen (AID 1259386);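 note: cells exposed to compounds for 22 h at 37 °C before the viability read; nearly all actives have a fitted effect of over 30% in size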; note: potency is the fitted concentration of half-maximal effect
In short: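 VM7Luc4E2, stripped-serum pre-culture 5 d; 24hr plating; +ICI-182,780 10.0nM final; cpds 15 conc, 22hr, 37C/5% CO2; CellTiter-Fluor added at 21hr, fluorescence 1hr later.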

[7] = target: Progesterone receptor (Homo sapiens) (UniProt P06401); experiment: qHTS assay to identify small molecule antagonists of the progesterone receptor (PR) signaling pathway (AID 1346795; active = well fitted inhibition curve with a large enough effect in the signal ratio in the repeat runs, not every such curve was filed as active; the % refers to the signal ratio; note: potency is the fitted concentration of half-maximal effect)
In short: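 Fluorescence intensity measured 2 hr after adding beta-lactamase FRET substrate to PR-UAS-bla HEK293T cells that had been co-treated 16 hr with compound and 1 nM R5020 (final concentration) in 2% charcoal-stripped FBS.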

[8] = qHTS assay to identify small molecule antagonists of the progesterone receptor (PR) signaling pathway - cell viability counter screen (AID 1346798); note: nearly all actives have a fitted effect of over 50% in size; note: potency is the fitted concentration of half-maximal effect
In short: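 CellTiter-Glo luminescence; PR-UAS-bla HEK293T, 3,000 cells/well; compound + R5020, 16 hr, 37C/5% CO2; 30 min RT before read.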

[9] = qHTS assay to identify small molecule agonists of the progesterone receptor (PR) signaling pathway - cell viability counter screen (AID 1346799; calls by dose curve; note: nearly all actives have a fitted effect of over 45% in size; note: potency is the fitted concentration of half-maximal effect)
In short: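 In parallel with the beta-lactamase readout, cytotoxicity toward PR-UAS-bla HEK293T cells was measured by CellTiter-Glo luminescence following 16 hr compound incubation in 2% charcoal-stripped FBS medium.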

[10] = qHTS assay to identify small molecule agonists of the TGF-beta/Smad signaling pathway (AID 1346859; active = well fitted activation curve with a large enough effect in the signal ratio in the repeat runs, not every such curve was filed as active; the % refers to the signal ratio; note: series mostly up to about 77 µM)
In short: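 After overnight seeding, SBE-bla HEK 293T cells are dosed with compounds in DMSO and kept 5 hr at 37 C, 5% CO2. LiveBLAzer-type FRET substrate is then applied for 2 hr at room temperature.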

[11] = target: Thyrotropin-releasing hormone receptor (Homo sapiens) (UniProt P34981); experiment: qHTS assay to identify small molecule antagonists of the thyrotropin-releasing hormone receptor (TRHR) signaling pathway (AID 1346877; active = well fitted inhibition curve with a large enough effect in the repeat runs, not every such curve was filed as active; note: series mostly up to about 51 µM)
In short: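 Intracellular calcium fluorescence, read kinetically every second over 3 min, reports TRH-evoked signalling in HEK293 cells carrying TRHR. Test compounds were added 5 min ahead of a 1 nM TRH challenge.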

[12] = target: Thyrotropin-releasing hormone receptor (Homo sapiens) (UniProt P34981); experiment: qHTS assay to identify small molecule agonists of the thyrotropin-releasing hormone receptor (TRHR) signaling pathway (AID 1346891; calls by dose curve;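 note: HEK293 cells expressing TRHR with calcium dye readout; series mostly up to about 58 µM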)
In short: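 Compounds were tested as agonists at 15 concentrations, in triplicate, on TRHR-Hek293 cells; calcium-sensitive dye fluorescence was recorded for 3 min following addition.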

[13] = qHTS assay to identify small molecule agonists of the androgen receptor (AR) signaling pathway in the presence of an antagonist - cell viability counter screen (AID 1259379); note: nearly all actives have a fitted effect of over 25% in size; note: potency is the fitted concentration of half-maximal effect
In short: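 Cells: MDA-kb2 (MMTV-luc, AR and GR elements), 3,000/well, 5 hr settle. Added: nilutamide 3.0uM final, then compounds (15 conc.). Incubation: 16 hr, 37C, no CO2. Read-out: CellTiter-Fluor, 1 hr, fluorescence.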

[14] = target: Androgen receptor (Homo sapiens) (UniProt P10275); experiment: qHTS assay to identify small molecule agonists of the androgen receptor (AR) signaling pathway in the presence of an antagonist (AID 1259381; calls by dose curve; note: nearly all actives have a fitted effect of over 15% in size)
In short: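 MDA-kb2 cells, 3,000/well, rested 5hr at 37C/0% CO2 → nilutamide 3.0uM final or buffer → compounds, 15 conc. → 16hr at 37C → ONE-Glo, 30min RT → luminescence.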

[15] = qHTS assay to identify small molecule agonists of the TGF-beta/Smad signaling pathway - cell viability counter screen (AID 1346829); note: nearly all actives have a fitted effect of over 45% in size; note: potency is the fitted concentration of half-maximal effect
In short: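 CellTiter-Glo luminescence readout; SBE-bla HEK 293T cells, overnight plating, compound 5 hr at 37 C/5% CO2, then bla substrate 2 hr RT, then CellTiter-Glo 30 min RT.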

[16] = target: Thyrotropin receptor (Homo sapiens) (UniProt P16473); experiment: qHTS assay to identify small molecule antagonists of the thyroid stimulating hormone receptor (TSHR) signaling pathway (AID 1259385; calls by dose curve; note: nearly all actives have a fitted effect of over 20% in size)
In short: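 TSHR-HEK293 cells were plated and held 18 h at 37C/5% CO2, then given compound plus Ro20-1724 and stimulated with TSH at 1.5 ng/mL final. After 30 min at room temperature, cAMP was detected with cAMP-d2/anti-cAMP-cryptate (1 h) by fluorescence.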

Sequence of Estrogen receptor (Homo sapiens) (P03372 whole entry, looked up): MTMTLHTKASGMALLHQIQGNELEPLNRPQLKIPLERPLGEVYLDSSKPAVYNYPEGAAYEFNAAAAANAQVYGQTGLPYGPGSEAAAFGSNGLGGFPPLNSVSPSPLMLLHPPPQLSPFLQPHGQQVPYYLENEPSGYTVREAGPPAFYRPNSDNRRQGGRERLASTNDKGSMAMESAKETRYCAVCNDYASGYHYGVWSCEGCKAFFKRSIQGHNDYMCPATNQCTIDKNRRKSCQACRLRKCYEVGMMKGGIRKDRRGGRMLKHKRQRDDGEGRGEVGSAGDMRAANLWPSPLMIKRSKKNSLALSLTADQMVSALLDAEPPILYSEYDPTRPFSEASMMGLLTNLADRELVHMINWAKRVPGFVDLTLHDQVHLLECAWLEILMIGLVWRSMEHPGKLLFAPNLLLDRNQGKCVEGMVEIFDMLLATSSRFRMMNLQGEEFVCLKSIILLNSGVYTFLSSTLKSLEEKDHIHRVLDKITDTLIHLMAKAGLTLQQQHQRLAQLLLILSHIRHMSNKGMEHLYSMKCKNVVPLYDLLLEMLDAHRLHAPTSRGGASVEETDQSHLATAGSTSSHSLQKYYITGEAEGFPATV
Sequence of Thyrotropin receptor (Homo sapiens) (P16473 whole entry, looked up): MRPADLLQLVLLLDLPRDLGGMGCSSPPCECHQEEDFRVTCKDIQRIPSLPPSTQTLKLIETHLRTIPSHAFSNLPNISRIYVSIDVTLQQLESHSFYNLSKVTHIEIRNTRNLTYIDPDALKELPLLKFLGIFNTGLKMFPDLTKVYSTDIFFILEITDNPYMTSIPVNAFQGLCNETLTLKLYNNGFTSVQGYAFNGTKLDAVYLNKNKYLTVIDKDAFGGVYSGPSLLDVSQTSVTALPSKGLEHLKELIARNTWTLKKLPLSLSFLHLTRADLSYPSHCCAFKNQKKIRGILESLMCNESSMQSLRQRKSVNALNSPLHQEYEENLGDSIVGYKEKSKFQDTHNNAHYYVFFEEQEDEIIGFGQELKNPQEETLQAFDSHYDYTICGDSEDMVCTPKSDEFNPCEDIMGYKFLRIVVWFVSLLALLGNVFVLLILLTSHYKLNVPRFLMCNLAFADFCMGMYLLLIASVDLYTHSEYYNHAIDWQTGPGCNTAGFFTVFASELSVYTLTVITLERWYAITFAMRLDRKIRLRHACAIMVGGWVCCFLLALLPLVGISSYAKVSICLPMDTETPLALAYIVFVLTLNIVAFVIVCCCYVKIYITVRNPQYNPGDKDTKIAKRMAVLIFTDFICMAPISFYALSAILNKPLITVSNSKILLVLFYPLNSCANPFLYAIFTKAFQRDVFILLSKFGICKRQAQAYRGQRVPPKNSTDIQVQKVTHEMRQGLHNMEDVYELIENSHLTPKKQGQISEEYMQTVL
Sequence of Progesterone receptor (Homo sapiens) (P06401 whole entry, looked up): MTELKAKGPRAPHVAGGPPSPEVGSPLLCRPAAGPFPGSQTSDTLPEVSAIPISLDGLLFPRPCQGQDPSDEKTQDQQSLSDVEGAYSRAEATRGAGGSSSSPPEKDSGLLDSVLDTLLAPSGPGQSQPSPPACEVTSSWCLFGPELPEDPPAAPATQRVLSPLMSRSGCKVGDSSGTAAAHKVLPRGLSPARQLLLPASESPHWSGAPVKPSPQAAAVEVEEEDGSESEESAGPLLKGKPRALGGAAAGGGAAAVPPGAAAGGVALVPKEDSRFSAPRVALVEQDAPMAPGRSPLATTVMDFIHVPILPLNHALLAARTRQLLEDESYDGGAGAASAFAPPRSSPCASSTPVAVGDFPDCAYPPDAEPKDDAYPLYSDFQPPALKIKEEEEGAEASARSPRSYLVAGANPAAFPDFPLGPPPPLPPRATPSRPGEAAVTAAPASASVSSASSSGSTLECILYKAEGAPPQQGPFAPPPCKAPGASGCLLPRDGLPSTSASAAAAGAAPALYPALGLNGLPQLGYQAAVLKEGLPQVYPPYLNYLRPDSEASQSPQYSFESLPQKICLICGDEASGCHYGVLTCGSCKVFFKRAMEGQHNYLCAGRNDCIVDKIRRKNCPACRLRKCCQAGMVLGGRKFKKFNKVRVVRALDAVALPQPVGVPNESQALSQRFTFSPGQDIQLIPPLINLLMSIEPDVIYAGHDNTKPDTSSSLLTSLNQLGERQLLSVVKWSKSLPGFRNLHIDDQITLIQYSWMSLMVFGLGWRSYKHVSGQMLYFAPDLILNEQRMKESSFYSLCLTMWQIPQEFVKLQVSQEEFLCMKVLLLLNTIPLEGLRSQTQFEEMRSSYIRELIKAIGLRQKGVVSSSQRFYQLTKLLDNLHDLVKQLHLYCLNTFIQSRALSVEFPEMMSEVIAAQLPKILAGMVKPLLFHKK
Sequence of Thyrotropin-releasing hormone receptor (Homo sapiens) (P34981 whole entry, looked up): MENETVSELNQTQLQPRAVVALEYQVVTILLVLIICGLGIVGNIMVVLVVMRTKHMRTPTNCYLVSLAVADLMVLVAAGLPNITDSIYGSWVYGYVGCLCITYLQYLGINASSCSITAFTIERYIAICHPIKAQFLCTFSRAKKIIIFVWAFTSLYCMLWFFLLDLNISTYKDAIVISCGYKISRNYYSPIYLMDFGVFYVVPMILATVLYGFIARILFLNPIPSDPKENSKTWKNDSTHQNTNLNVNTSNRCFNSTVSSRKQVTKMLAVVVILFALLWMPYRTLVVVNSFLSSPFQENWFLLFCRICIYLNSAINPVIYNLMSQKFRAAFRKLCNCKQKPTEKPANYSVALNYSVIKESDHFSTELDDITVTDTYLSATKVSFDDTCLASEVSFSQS
Sequence of Androgen receptor (Homo sapiens) (P10275 whole entry, looked up): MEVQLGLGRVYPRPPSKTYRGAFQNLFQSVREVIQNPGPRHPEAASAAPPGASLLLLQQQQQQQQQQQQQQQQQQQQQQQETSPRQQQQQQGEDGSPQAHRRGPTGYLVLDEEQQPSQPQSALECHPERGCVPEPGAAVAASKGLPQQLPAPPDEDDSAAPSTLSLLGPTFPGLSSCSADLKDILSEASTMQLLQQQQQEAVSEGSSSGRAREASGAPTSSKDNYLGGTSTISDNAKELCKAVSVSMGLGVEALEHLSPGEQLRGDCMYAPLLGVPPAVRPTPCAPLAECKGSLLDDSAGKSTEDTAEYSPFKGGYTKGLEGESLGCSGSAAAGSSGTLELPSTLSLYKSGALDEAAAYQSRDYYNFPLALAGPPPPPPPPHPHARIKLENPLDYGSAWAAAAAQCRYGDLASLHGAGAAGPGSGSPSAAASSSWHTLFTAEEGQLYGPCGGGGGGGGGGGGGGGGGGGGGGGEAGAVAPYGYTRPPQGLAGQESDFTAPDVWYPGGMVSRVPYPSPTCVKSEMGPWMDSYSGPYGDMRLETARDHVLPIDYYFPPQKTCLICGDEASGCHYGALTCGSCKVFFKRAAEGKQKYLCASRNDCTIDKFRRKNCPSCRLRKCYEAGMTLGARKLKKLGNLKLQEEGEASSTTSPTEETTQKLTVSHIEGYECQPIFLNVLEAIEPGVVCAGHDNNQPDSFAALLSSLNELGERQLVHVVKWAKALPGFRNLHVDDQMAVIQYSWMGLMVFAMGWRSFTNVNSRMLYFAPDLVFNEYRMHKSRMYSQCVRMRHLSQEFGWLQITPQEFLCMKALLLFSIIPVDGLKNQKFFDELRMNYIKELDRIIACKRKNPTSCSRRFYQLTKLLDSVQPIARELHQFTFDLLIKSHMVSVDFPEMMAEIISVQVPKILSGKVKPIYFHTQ

With CCCCCCCCCCCCCCCC[N+](C)(C)CCN(Cc1ccc(OC)cc1)c1ncccn1 the Potency [1] was 2.66 µM (active), the Potency [2] was 11.9 µM (active) and the Potency [3] was 13.3 µM (active). For the same compound, the Potency [4] was “inactive”, the outcome [5] was “inactive” and the Potency [6] was “inactive”. The Potency [7] was “inactive”, the Potency [8] was 29.8 µM (active) and the Potency [9] was 21.1 µM (active). For the same compound, the Potency [10] was “inactive”, the Potency [11] was “inactive” and the Potency [12] was “inactive”.

In the case of C=C(C)C(=O)OCC(O)COc1ccc(C(C)(C)c2ccc(OCC(O)COC(=O)C(=C)C)cc2)cc1 (configuration not stated), the Potency [1] is reported as 48.6 µM (active), the Potency [13] is reported as 30.6 µM (active) and the Potency [4] is reported as “inactive”. For the same compound, the outcome [5] was “inactive”, the Potency [7] was 61.1 µM (active) and the Potency [10] was “inactive”. For the same compound, the Potency [11] was “inactive” and the Potency [12] was “inactive”.

In the case of N=C1C=CC(=C(c2ccc(N)cc2)c2ccc(N)cc2)C=C1, the Potency [1] is reported as 12.2 µM (active), the Potency [13] is reported as 12.2 µM (active) and the Potency [14] is reported as “inactive”. For the same compound, the Potency [3] was “inactive”, the Potency [4] was “inactive” and the Potency [6] was 24.3 µM (active). For the same compound, the Potency [7] was “inactive”, the Potency [15] was “inactive” and the Potency [10] was “inactive”. For the same compound, the Potency [11] was “inactive” and the Potency [12] was “inactive”.

In the case of O=c1cc(-c2ccc(O)cc2)oc2cc(O)cc(O)c12, the Potency [1] is reported as “inactive and 30.6 µM (active)”, the Potency [2] is reported as “inactive” and the Potency [3] is reported as “inactive”. For the same compound, the outcome [5] was “inactive”, the Potency [16] was “inactive” and the Potency [6] was “inactive and 48.6 µM (active)”. For the same compound, the Potency [15] was “inactive”, the Potency [10] was “inactive” and the Potency [11] was “inactive”. The Potency [12] was “inactive”.

With NC(=NCCCCCCN=C(N)/N=C(\N)Nc1ccc(Cl)cc1)/N=C(\N)Nc1ccc(Cl)cc1 the Potency [1] was 21.5 µM (active) and 27.2 µM (active) and 19.2 µM (active), the Potency [13] was 62.2 µM (active) and 60.8 µM (active) and inactive and the Potency [3] was 60.6 µM (active) and 48.3 µM (active) and 44.1 µM (active). For the same compound, the outcome [5] was “inactive”, the Potency [16] was “inactive” and the Potency [6] was “inactive”. For the same compound, the Potency [7] was “inactive and 55.5 µM (active)”, the Potency [8] was “inactive” and the Potency [9] was “inactive”. For the same compound, the Potency [15] was 35.3 µM (active) and 48.7 µM (active) and inactive and the Potency [10] was “inactive”.
